# Results reported in PubChem BioAssay AID1159580 (chemical genetic matrix, 2015).
# Among all 5,500 compounds or so, about 2,000 (36%) were called active. Not shown: some 18% with an inconclusive outcome. Some of the results follow. Values without a mark were called inactive. Cut-off read from the data, not from the text of the source: active = normalized growth mostly below about 0.91 (no sharp cut-off); inconclusive = no clear call, values can overlap the other calls; inactive = mostly above about 0.92.
# Test: chemical genetic growth profiling, strain panel (AID 1159580);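 note: tested at 20 µM; growth read once vehicle control cultures reached saturation at 30 °C; 1 = growth at the plate median or of vehicle wells; lower values mean less growth of the strain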
# Conditions: S. cerevisiae deletion strains, growth OD
structure (smiles),measurement,setting,value
COc1ccc2c(c1)CCC1C2CCC2(C)C1C[C@@H](O)C2O (stereo not given in full),normalized growth,"locus YAL013W, strain DEP1, active compounds read low",1
same,normalized growth,"locus YAL021C, strain ccr4, active compounds read low",0.947
same,normalized growth,"locus YAL026C, strain drs2, active compounds read low",0.83 (active)
same,normalized growth,"locus YAL030W, strain snc1, active compounds read low",1
same,normalized growth,"locus YBL061C, strain skt5, active compounds read low",1
same,normalized growth,"locus YBR009C, strain hhf1, active compounds read low",0.917
same,normalized growth,"locus YBR021W, strain FUR4, active compounds read low",1.08
same,normalized growth,"locus YBR023C, strain chs3, active compounds read low",0.988
same,normalized growth,"locus YBR171W, strain sec66, active compounds read low",0.983
same,normalized growth,"locus YBR229C, strain ROT2, active compounds read low",1.02
same,normalized growth,"locus YBR231C, strain swc5, active compounds read low",1.01
same,normalized growth,"locus YBR279W, strain paf1, active compounds read low",0.992
same,normalized growth,"locus YCL011C, strain gbp2, active compounds read low",0.977
same,normalized growth,"locus YCL016C, strain dcc1, active compounds read low",0.949
same,normalized growth,"locus YCL029C, strain bik1, active compounds read low",0.993
same,normalized growth,"locus YCL061C, strain MRC1, active compounds read low",0.985
same,normalized growth,"locus YCL069W, strain vba3, active compounds read low",1
same,normalized growth,"locus YCR088W, strain abp1, active compounds read low",0.998
same,normalized growth,"locus YDL005C, strain med2, active compounds read low",1.01
same,normalized growth,"locus YDL035C, strain GPR1, active compounds read low",0.962
same,normalized growth,"locus YDL040C, strain nat1, active compounds read low",0.993
same,normalized growth,"locus YDL074C, strain BRE1, active compounds read low",0.95
same,normalized growth,"locus YDL101C, strain DUN1, active compounds read low",1.02
same,normalized growth,"locus YDL134C, strain PPH21, active compounds read low",0.952
same,normalized growth,"locus YDL185W, strain tfp1, active compounds read low",0.992
same,normalized growth,"locus YDL192W, strain arf1, active compounds read low",0.997
same,normalized growth,"locus YDR001C, strain nth1, active compounds read low",1.01
same,normalized growth,"locus YDR069C, strain doa4, active compounds read low",0.992
same,normalized growth,"locus YDR101C, strain arx1, active compounds read low",0.987
same,normalized growth,"locus YDR137W, strain rgp1, active compounds read low",0.854
same,normalized growth,"locus YDR150W, strain NUM1, active compounds read low",1.01
same,normalized growth,"locus YDR159W, strain sac3, active compounds read low",0.966
same,normalized growth,"locus YDR162C, strain NBP2, active compounds read low",0.978
same,normalized growth,"locus YDR195W, strain ref2",1.1
same,normalized growth,"locus YDR297W, strain sur2, active compounds read low",1
same,normalized growth,"locus YDR318W, strain mcm21, active compounds read low",0.991
same,normalized growth,"locus YDR334W, strain swr1, active compounds read low",1
same,normalized growth,"locus YDR335W, strain msn5, active compounds read low",0.997
same,normalized growth,"locus YDR388W, active compounds read low",0.99
same,normalized growth,"locus YDR392W, strain spt3, active compounds read low",0.685 (active)
same,normalized growth,"locus YDR502C, strain sam2, active compounds read low",0.997
same,normalized growth,"locus YEL003W, strain gim4, active compounds read low",0.992
same,normalized growth,"locus YEL037C, strain rad23, active compounds read low",1
same,normalized growth,"locus YEL061C, strain CIN8 (second series), active compounds read low",1.01
same,normalized growth,"locus YEL061C, strain CIN8, active compounds read low",1.01
same,normalized growth,"locus YER015W, strain faa2, active compounds read low",0.996
same,normalized growth,"locus YER016W, strain bim1, active compounds read low",0.979
same,normalized growth,"locus YER110C, active compounds read low",0.983
same,normalized growth,"locus YER111C, strain swi4, active compounds read low",0.984
same,normalized growth,"locus YER155C, strain BEM2 (second series), active compounds read low",0.715 (active)
same,normalized growth,"locus YER155C, strain BEM2, active compounds read low",1.02
same,normalized growth,"locus YER167W, strain BCK2, active compounds read low",0.999
same,normalized growth,"locus YFR010W, strain ubp6, active compounds read low",1
same,normalized growth,"locus YGL078C, strain dbp3, active compounds read low",0.997
same,normalized growth,"locus YGL086W, strain mad1, active compounds read low",0.991
same,normalized growth,"locus YGL167C, strain pmr1, active compounds read low",1
same,normalized growth,"locus YGL173C, strain kem1, active compounds read low",0.949
same,normalized growth,"locus YGL227W, strain vid30, active compounds read low",1
same,normalized growth,"locus YGL240W, strain doc1, active compounds read low",0.944
same,normalized growth,"locus YGL248W, strain PDE1, active compounds read low",1
same,normalized growth,"locus YGL253W, strain hxk2, active compounds read low",0.903 (active)
same,normalized growth,"locus YGR135W, strain pre9, active compounds read low",0.961
same,normalized growth,"locus YGR252W, strain gcn5, active compounds read low",0.774
same,normalized growth,"locus YHR013C, strain ard1, active compounds read low",0.906
same,normalized growth,"locus YHR027C, strain rpn1, active compounds read low",1.01
same,normalized growth,"locus YHR030C, strain SLT2, active compounds read low",1.01
same,normalized growth,"locus YHR079C, strain IRE1 (second series), active compounds read low",0.992
same,normalized growth,"locus YHR094C, strain hxt1, active compounds read low",0.992
same,normalized growth,"locus YHR129C, strain ARP1, active compounds read low",1.01
same,normalized growth,"locus YHR142W, strain chs7, active compounds read low",0.925
same,normalized growth,"locus YHR200W, strain rpn10, active compounds read low",0.993
same,normalized growth,"locus YIL066C, strain RNR3, active compounds read low",0.98
same,normalized growth,"locus YIL073C, strain SPO22, active compounds read low",0.91
same,normalized growth,"locus YIL125W, strain kgd1, active compounds read low",1
same,normalized growth,"locus YIR030C, strain dcg1, active compounds read low",0.991
same,normalized growth,"locus YJL092W, strain hpr5, active compounds read low",0.998
same,normalized growth,"locus YJL095W, strain BCK1 (second series), active compounds read low",0.981
same,normalized growth,"locus YJL095W, strain BCK1, active compounds read low",0.944
same,normalized growth,"locus YJL115W, strain asf1, active compounds read low",0.995
same,normalized growth,"locus YJL129C, strain trk1, active compounds read low",0.915
same,normalized growth,"locus YJL134W, strain LCB3, active compounds read low",1.02
same,normalized growth,"locus YJL154C, strain vps35, active compounds read low",1.02
same,normalized growth,"locus YJL164C, strain tpk1, active compounds read low",0.907 (active)
same,normalized growth,"locus YJL168C, strain set2, active compounds read low",0.994
same,normalized growth,"locus YJL187C, strain SWE1 (second series), active compounds read low",1
